Data on 68 molecules can be found in article PMC4552634, “A New Set of Chemical Starting Points with Plasmodium falciparum Transmission-Blocking Potential for Antimalarial Drug Discovery” (PLoS ONE, 2015).

Hit rate of the full screen: of about 13,000 compounds, about 3,200 (25%) showed an effect of 50% or more. This is one part of the list.

The test concerns P. falciparum stage V gametocytes. Also noted: BacTiter-Glo ATP luminescence viability of purified stage V gametocytes in 384-well plates, per cent inhibition versus DMSO. The conditions noted are these: 48 h, 5 µM; inhibitor.
What is called % Inhibition is the drop in the measured response relative to a control, in per cent. `O=C(NC1CC1)c1ccc(N2CCCC(COc3ccccc3F)C2)nc1` (stereo not drawn) [TCMDC-134034]: the “% Inhibition” value is given as 24.35%.

With `CCNc1cc(C(=O)N[C@@H](Cc2ccccc2)[C@H](O)CNCc2cc(OC)cc(OC)c2)cc(N2CCCC2=O)c1` [TCMDC-134572], the “% Inhibition” value is -8.682%.

As to `N#Cc1ccc(N2CCN(Cc3ccc(-c4ccc(-c5nc6cc(C(F)(F)F)ccc6[nH]5)cc4)cc3)CC2)nc1.O=C(O)C(F)(F)F` [TCMDC-133113], the “% Inhibition” value stood at -14.21%.

Take `CCN(C)C(=O)n1ncc2c3c(N)nc(N)nc3ccc21` [TCMDC-137828]: the “% Inhibition” value is on record as 19.76%.

`c1ccc(CNc2cc(-c3ccccn3)nc(-c3ccccn3)n2)cc1` [TCMDC-125421]: the “% Inhibition” value is -1.689%.

For the molecule `CC(O)CNc1nc2ccccc2n1CC(=O)Nc1cccc(C(=O)Nc2cccc(C(F)(F)F)c2)c1` (centres unmarked) [TCMDC-124335], the “% Inhibition” value came out at 86.13%.

Regarding `Cc1cc(NC(=O)[C@H](CC2CCCCC2)Nc2ccc(C#N)c3ccccc23)ccc1F` [TCMDC-136627], the “% Inhibition” value was 3.721%.

With `O=C(Cn1c(CCc2cccc(F)c2F)cc(=O)c2ccccc21)N(CCN1CCCCC1)Cc1ccc(-c2ccc(C(F)(F)F)cc2)cc1` [TCMDC-141142], the “% Inhibition” value was -28.19%.

For `Cc1cc(Nc2cccc(C(F)(F)F)c2)nc(N)n1` [TCMDC-124264], the “% Inhibition” value came to 7.363%.

On to `Cc1[nH]c(C)c(-c2ccc(C(=O)c3ccc(Cl)cc3)cc2)c(=O)c1Cl` [TCMDC-137413], for which the “% Inhibition” value worked out at 70.39%.

For `CC(=O)c1ccc(Nc2c(C(N)=O)cnc3cc(-c4c(C)noc4C)ccc23)cc1` [TCMDC-136058], the “% Inhibition” value is reported as -8.163%.

In the case of `N#Cc1ccccc1C1CCN(C2CCC(Nc3cc(-c4cccnc4)ccn3)CC2)CC1` (centres unmarked) [TCMDC-134834], the “% Inhibition” value is reported as -2.713%.

On to `Cc1cc(=O)c(-c2ccc(Oc3ccc(C(F)(F)F)cc3)cc2)c(C)n1O` [TCMDC-138136], for which the “% Inhibition” value was 12.43%.

With `N=C(N)CCN(Cc1ccc(Cl)cc1)c1ccc(Cl)cc1` [TCMDC-131840], the “% Inhibition” value was found to be 54.29%.

As to `CC(=O)Nc1cccc(C(=O)Nc2cccc(-c3ccc(-c4nc5cccc(C)c5[nH]4)s3)c2)c1` [TCMDC-132144], the “% Inhibition” value is 10.52%.

Consider `Cc1cccc2nc(-c3ccc(-c4cccc(CN5CCCC5CN)c4)s3)[nH]c12.O=C(O)C(F)(F)F` (centres unmarked) [TCMDC-132997], for which the “% Inhibition” value is recorded as 41.54%.

Consider `CCNc1cc(C(=O)N[C@@H](Cc2ccccc2)[C@H](O)CN[C@H](C)c2ccccc2)cc(N2CCCC2=O)c1` [TCMDC-138822], for which the “% Inhibition” value stood at 64.41%.

With `COc1ccc2sc(CNCCCNc3cc(=O)c4ccccc4[nH]3)c(Cl)c2c1` [TCMDC-140334], the “% Inhibition” value is reported as -8.727%.

On to `CCCC(CNCc1cccc(OC(F)(F)F)c1)CNc1cc(=O)c2ccccc2[nH]1` (stereo not drawn) [TCMDC-139429], for which the “% Inhibition” value worked out at 83.68%.

For the molecule `O=C(Nc1ccc(S(=O)(=O)NCCCN2CCOCC2)cc1)c1cc(-c2ccccc2)n[nH]1` [TCMDC-125046], the “% Inhibition” value amounted to -31.32%.

Regarding `NC(=O)c1cccc(CNC(=O)NC[C@H]2CN(Cc3ccc(Cl)c(Cl)c3)CCO2)c1` [TCMDC-138745], the “% Inhibition” value was 31.93%.

`COc1ccc(F)cc1-c1ccccc1CNC(=O)c1cnn(-c2ccc([N+](=O)[O-])cc2)c1C(F)(F)F` [TCMDC-136460]: the “% Inhibition” value was -26.92%.

Consider `CCc1c(CCNCCCCCNCCc2ccc(OC)c(OC)c2CC)ccc(OC)c1OC` [TCMDC-132064], for which the “% Inhibition” value stood at 110.1%.

`O=C(Cc1ccccc1)NC1CCN(c2ccnc3cc(Cl)ccc23)C1` (centres unmarked) [TCMDC-133663]: the “% Inhibition” value came to -4.28%.

`CNCc1ccc(-c2ccc3ccnc(N)c3c2)cc1` [TCMDC-136789]: the “% Inhibition” value worked out at 95.61%.

On to `Cc1cc(NCCCOc2ccc(Cl)cc2)nc(NCc2ccccc2)n1` [TCMDC-137548], for which the “% Inhibition” value is -22.71%.

As to `COc1ccc(CNC2CCN(c3ccc(NC(=O)c4cccc(Cl)c4)cc3)CC2)cc1OC` [TCMDC-124658], the “% Inhibition” value was -12.9%.

Take `Cc1nnc2c(NC(=O)/C=C/c3ccc(OC(F)(F)F)cc3)cc3cc(Cl)ccc3n12` [TCMDC-135918]: the “% Inhibition” value amounted to -12.77%.

For the molecule `O=C(Nc1ccc(C(F)(F)F)cc1)c1ccc(S(=O)(=O)NC2CCN(CC3CCCCC3)C2)cc1` (stereo not drawn) [TCMDC-133674], the “% Inhibition” value was -14.42%.

As for `COc1cc(-c2nc(-c3ccc4c(c3)CCC4=NO)c(-c3ccncc3)[nH]2)ccc1OCCN1CCN(C)CC1` [TCMDC-141256], the “% Inhibition” value is -11.77%.

As to `CNC(=O)COc1cc(C)c(C2CCN(CCCCNC(=O)c3ccc(-c4ccc(C(F)(F)F)cc4)cc3)CC2)cc1C` [TCMDC-138846], the “% Inhibition” value is recorded as 42.45%.

On to `Cc1sc(NC(=O)Cc2cccc(C(F)(F)F)c2)nc1-c1cccc(Cl)c1` [TCMDC-125144], for which the “% Inhibition” value worked out at 54.43%.

`CN(C)CCN(C)Cc1ccc(-c2ccc(NC(=O)c3ccc(Cl)cc3)cc2)cc1` [TCMDC-132587]: the “% Inhibition” value was -35.6%.

For `CC(CN1CCN(C)CC1)C(=O)Nc1cccc(-c2ccc(-c3nc4ccccc4[nH]3)s2)c1` (centres unmarked) [TCMDC-137142], the “% Inhibition” value is -55.57%.

With `CC(C)C(C(=O)n1ncc2c3c(N)nc(N)nc3ccc21)C(C)C` [TCMDC-137333], the “% Inhibition” value came out at -35.38%.

In the case of `COc1cc(C)nc2ccc(NC(=O)c3cc(C(F)(F)F)cc(C(F)(F)F)c3)cc12` [TCMDC-139381], the “% Inhibition” value was found to be -62.94%.

In the case of `Nc1nc(N)c2c(CCc3ccc4ccccc4c3)cccc2n1` [TCMDC-141975], the “% Inhibition” value is -16.21%.

For `CCN(C1CCCCC1)S(=O)(=O)c1ccc(OC)c(N2CCN(C(=O)C(Cl)(Cl)Cl)CC2)c1` [TCMDC-139319], the “% Inhibition” value worked out at 82.34%.

`Cc1ccc2c(Cl)c(C(=O)N3CC(C)OC(C)C3)sc2c1` (centres unmarked) [TCMDC-125624]: the “% Inhibition” value is on record as 35.35%.

For the molecule `O=C(N[C@H]1CCN(Cc2ccc(OCCCN3CCCCC3)cc2)C1)c1ccc(Cl)c(Cl)c1` [TCMDC-141772], the “% Inhibition” value is on record as 60%.

Take `COc1cc(CCON2C(N)=NC(N)=NC2(C)C)cc(OC)c1OC` [TCMDC-131368]: the “% Inhibition” value amounted to -0.5645%.

For `COc1ccc(-c2cccc(NC(=O)c3cccc(C#N)c3)c2)cc1CN1CCNCC1` [TCMDC-132620], the “% Inhibition” value was 19.71%.

Regarding `COc1ccc2nccc([C@@H](O)CN3CCC(NC(=O)C(=Cc4ccc(C#N)cc4)c4ccc(-c5ccccc5)cc4)CC3)c2c1` [TCMDC-141112], the “% Inhibition” value is listed as -10.17%.

Take `Nc1ncc(-c2ccc(NC(=O)Nc3cc(C(F)(F)F)ccc3F)cc2)c(N)n1` [TCMDC-133420]: the “% Inhibition” value is given as 7.471%.

With `O=C(Nc1cccc(-c2cccc(-c3nc4ccc(C(F)(F)F)cc4[nH]3)c2)c1)c1ccoc1` [TCMDC-136844], the “% Inhibition” value came out at 9.594%.

For the molecule `CN1CCC(Oc2ccc(CN3CC[C@H](NC(=O)c4ccc(Cl)c(Cl)c4)C3)cc2Cl)C1` (stereo partly drawn) [TCMDC-140276], the “% Inhibition” value was 27.21%.

As to `CCCCCCCCc1c(C)[nH]c(C)c(Br)c1=O` [TCMDC-137437], the “% Inhibition” value was 29.73%.

`COC(=O)c1ccccc1COc1ccc(CC2(NC(=O)[C@H](Nc3ccc(C#N)c4ccccc34)C(C)(C)C)CCCC2)cc1` [TCMDC-136783]: the “% Inhibition” value is listed as 21.91%.

As for `CN(C)Cc1cccc(-c2ccc(NC(=O)c3ccc4c(=O)n(C5CCCCC5)cnc4c3)cc2)c1` [TCMDC-132367], the “% Inhibition” value came to -36.18%.

As for `Nc1ccc(-c2cnc3[nH]cc(-c4ccc(C(=O)O)cc4)c3c2)cn1` [TCMDC-136383], the “% Inhibition” value is 1.916%.

As for `CCn1c(-c2nonc2N)nc2c(-c3ccc(CO)o3)ncc(OCCCN)c21` [TCMDC-133807], the “% Inhibition” value was -40.81%.

For the molecule `Cc1cc2ncn(-c3ccnc(N4CCN(CCCN5CCCC5)CC4)n3)c2cc1C` [TCMDC-136311], the “% Inhibition” value was 9.256%.

Consider `Nc1cccc(CNCc2cccc(-c3cccc(-c4nc5ccccc5[nH]4)c3)c2)c1` [TCMDC-132942], for which the “% Inhibition” value turned out to be -10.95%.

Consider `CCN(CC)CCN(Cc1ccc(-c2ccc(C(F)(F)F)cc2)cc1)C(=O)Cn1c(CCc2cccc(F)c2F)nc(=O)c2sccc21` [TCMDC-140937], for which the “% Inhibition” value is 80.29%.

Regarding `CC(C)N1CCN(C(CN2CCN(CCCOc3ccc4nonc4c3)CC2)c2ccc(F)cc2)CC1` (centres unmarked) [TCMDC-135500], the “% Inhibition” value worked out at 92.96%.

Regarding `CC(=NO)C1=C(O)C(c2ccccc2)N(c2ccccc2)C1=O` (centres unmarked) [TCMDC-131673], the “% Inhibition” value was found to be 13.72%.

Consider `O=C(NC1CCCCCC1)C1CCCN(C(=O)c2ccc(O)c(-c3ccc(Cl)c(Cl)c3)c2)C1` (centres unmarked) [TCMDC-140888], for which the “% Inhibition” value is on record as 23.53%.

For the molecule `CN(C)c1ccc(CN2CCC(CNC(=O)c3cc(-c4ccccc4F)cs3)C2)cc1.O=C(O)C(F)(F)F` (centres unmarked) [TCMDC-134453], the “% Inhibition” value came out at 72.61%.

Take `Cc1sc2cc(Cl)cc(Cl)c2c1S(=O)(=O)Nc1ccc2nccc(N3CCNCC3)c2c1` [TCMDC-139444]: the “% Inhibition” value was 54.96%.

`Fc1ccc2nc(-c3ccc(-c4ccc(CNCCc5ccncc5)cc4)s3)[nH]c2c1` [TCMDC-132848]: the “% Inhibition” value is -14.58%.

Take `COc1ccc(C(=O)N2CCc3cc4nccc(N5CCN6CCC[C@H]6C5)c4cc32)cc1` [TCMDC-140035]: the “% Inhibition” value came out at 84.78%.

With `NC1=NCN(OCc2ccc(Cl)c(Cl)c2)C(N)=N1` [TCMDC-131661], the “% Inhibition” value is 6.901%.

With `O=C(/C=C/c1cccs1)NCC(NCCCNc1cc(=O)c2ccccc2[nH]1)c1cc(Br)cc(Br)c1` (centres unmarked) [TCMDC-140318], the “% Inhibition” value was determined as -18.64%.

On to `CCOC(=O)CCCc1cc(NC2CCN(C)CC2)nc(Nc2ccc(OC)cc2)n1` [TCMDC-134017], for which the “% Inhibition” value is on record as -45.24%.

Turning to `N#Cc1ccc(CN2CCC(Oc3ccc(NC(=O)c4ccccc4)cc3Cl)CC2)cc1` [TCMDC-133958], the “% Inhibition” value turned out to be 11.07%.

Consider `CC1CN(C(=O)c2sc3ccccc3c2Cl)CC(C)O1` (centres unmarked) [TCMDC-125225], for which the “% Inhibition” value is on record as 2.721%.

For `Oc1cc(Nc2ccnc3cc(-c4cccc(CN5CCCCC5)c4)ccc23)c(F)cc1Cl` [TCMDC-138433], the “% Inhibition” value came out at 38.27%.

On to `CC1CCCCC1N(C)C1CCN(CCCNC(=O)C=Cc2ccc(Cl)cc2Cl)CC1` (centres unmarked) [TCMDC-124444], for which the “% Inhibition” value came to 93.47%.
